# Experimental data as given in PubChem BioAssay (NCATS).
# The source made the active and inactive calls. Calls come from the whole dose curve; as a rule, active = well fitted activation curve with a large enough effect; inconclusive = small, poorly fitted or top-dose-only effect; inactive = flat fitted curve, though single readings scatter.
# Assay: Cellular Toxicity (caspase-3) N2a (AID 665);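 note: compound exposure lasted 16 h at 37 °C before readout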
# Conditions: N2a cells, luminescence; Potency: caspase-3 activation; series mostly up to 92.2 µM; caspase-3 activation: at the top concentration
# Description: NIH Chemical Genomics Center [NCGC]
# NIH Molecular Libraries Screening Centers Network [MLSCN]
# National Institutes of Environmental Health Sciences [NIEHS]
# National Toxicology Program [NTP]
# We have developed a 1536-well cell-based assay for quantitative high throughput screening (qHTS) against a number of cell lines to determine in vitro caspase 3/7 activity of small molecules. This particular assay uses the N2a cell line which is derived from mouse neuroblastoma.
# NCGC Assay Protocol Summary:
# The Caspase-Glo 3/7 assay (Promega) is a homogeneous method to measure caspase-3 and caspase-7 activities in cultured cells. The quantitation of caspase 3/7 activity is based on the cleavage of a peptide-aminoluciferin substrate. After caspase cleaves the substrate the free aminoluciferin is liberated and serves as the substrate of luciferase, which generates the light. The luminescent signal is proportional to the amount of caspase 3/7 activity present.
# Using the Caspase-Glo 3/7 assay, the amount of caspase 3/7 activity was measured in the N2a cells with complete culture medium following compound treatment for 16 hours. The assay was performed in opaque white 1536-well plates. In the screen, staurosporine and doxorubicin were used as positive controls. Library compounds were measured for their ability to cause the activation of caspase 3/7 in the cell line, as reflected by an increase in luminescence signal, in a concentration-dependent manner. Data were normalized to the controls for basal activity (DMSO only) and 100% stimulation (10 uM staurosporine). AC50 values were determined from concentration-response data modeled with the standard Hill equation.
# qHTS protocol for caspase 3/7 assay in mouse N2a cell line
# [Step] [Parameter] [Value] [Description]
# 1. Reagent; 5 uL; 1500 mouse N2a cells/well
# 2. Time; 5 hr; 37 °C incubation
# 4. Controls; 23 nL; doxorubicin 7 pM to 100 uM & staurosporine 1.4 pM to 20 uM
# 5. Time; 16 hr; 37 °C incubation
# 6. Reagent; 5 uL; Caspase-Glo 3/7 reagent
# 7. Time; 1 hr; Room Temperature
# 8. Detection; Luminescence; Viewlux plate reader
# Keywords: caspase 3/7, apoptosis, mouse N2a cell line, luminescence, NTPHTS, NTPHTS_NCGC, NIEHS, EPA, DSSTox, MLSMR, MLSCN, NIH Roadmap, qHTS, NCGC
# Potency is the fitted concentration of half-maximal effect.
Compound,caspase-3 activation,Potency
CCn1cc(C(=O)O)c(=O)c2ccc(C)nc21,-2.69% (inactive),–
CC1=C(/C=C/C(C)=C/C=C/C(C)=C/C(=O)Nc2ccc(O)cc2)C(C)(C)CCC1,–,31.6 µM (active)
O=c1c(O)c(-c2ccc(O)cc2)oc2cc(O)cc(O)c12,-4.98% (inactive),–
O=C(O)Cc1cccc2ccccc12,-2.55% (inactive),–
O=c1cc(-c2ccc(O)cc2)oc2cc(O)cc(O)c12,-11% (inactive),–
CC(=O)c1ccc(S(=O)(=O)NC(=O)NC2CCCCC2)cc1,-3.47% (inactive),–
O=c1[nH]cnc2c1ncn2[C@H]1CC[C@@H](CO)O1,-2.59% (inactive),–
CCCCC1C(=O)N(c2ccccc2)N(c2ccccc2)C1=O,-4.3% (inactive),–
O=c1c(-c2ccc(O)cc2)coc2cc(O)ccc12,-17.4% (inactive),–
CN(C)CCC(c1ccccc1)c1ccccn1 (centres undefined),-1.16% (inactive),–
O=C1NC(=O)C(c2ccccc2)(c2ccccc2)N1,-0.551% (inactive),–
CC(=O)O[C@]1(C(C)=O)CC[C@H]2[C@@H]3C=C(Cl)C4=CC(=O)[C@@H]5C[C@@H]5[C@]4(C)[C@H]3CC[C@@]21C,0.575% (inactive),–
O=C(O)c1cc(O)c2c(c1)C(=O)c1cccc(O)c1C2=O,-13.4% (inactive),–
CCCNC(=O)NS(=O)(=O)c1ccc(Cl)cc1,6.28% (inactive),–
